From the supplement of paper PMC6411743
± gives the standard deviation of the averaged measurements. The full data set covers some 6,500 targets. This sample favours those with the largest changes.

Compound: Nc1ncnc2c1ncn2[C@@H]1O[C@H](COP(=O)(O)OP(=O)(O)OP(=O)(O)O)[C@@H](O)[C@H]1O [adenosine triphosphate]
Experiment: NP40-soluble protein abundance relative to vehicle (solubility fold change) (ratio); higher = more soluble protein in presence of ATP
In short: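 Crude Jurkat lysate, prepared by Dounce homogenisation, was exposed to eight concentrations from 0.1 to 10 mM for 10 min at room temperature and then 3 min at 37 °C. Solubilisation used 0.8% NP40 with benzonase for 60 min at 4 °C, followed by ultracentrifugation and TMT labelling of the supernatant for LC-MS/MS. After vsn normalisation of intensities, each value is the fold change against the detergent-processed vehicle within each replicate, across three independent experiments.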

Chain of UniProt Q8N3Z6 (Q8N3Z6 whole entry): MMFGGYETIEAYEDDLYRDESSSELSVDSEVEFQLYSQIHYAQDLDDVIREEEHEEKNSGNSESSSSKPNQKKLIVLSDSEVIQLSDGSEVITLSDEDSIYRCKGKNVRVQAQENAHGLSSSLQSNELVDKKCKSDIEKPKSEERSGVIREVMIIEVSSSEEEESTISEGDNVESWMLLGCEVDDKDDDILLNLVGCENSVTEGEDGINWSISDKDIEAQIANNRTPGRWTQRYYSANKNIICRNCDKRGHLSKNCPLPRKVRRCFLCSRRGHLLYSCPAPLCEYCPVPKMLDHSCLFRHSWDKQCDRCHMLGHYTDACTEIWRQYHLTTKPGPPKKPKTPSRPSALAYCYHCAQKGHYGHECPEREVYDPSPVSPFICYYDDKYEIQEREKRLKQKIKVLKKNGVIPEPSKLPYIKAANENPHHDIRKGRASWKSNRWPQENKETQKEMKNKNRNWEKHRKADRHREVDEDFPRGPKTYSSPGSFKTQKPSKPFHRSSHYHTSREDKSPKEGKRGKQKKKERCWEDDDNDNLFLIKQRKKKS
Chain of UniProt Q6PK18 (Q6PK18 whole entry): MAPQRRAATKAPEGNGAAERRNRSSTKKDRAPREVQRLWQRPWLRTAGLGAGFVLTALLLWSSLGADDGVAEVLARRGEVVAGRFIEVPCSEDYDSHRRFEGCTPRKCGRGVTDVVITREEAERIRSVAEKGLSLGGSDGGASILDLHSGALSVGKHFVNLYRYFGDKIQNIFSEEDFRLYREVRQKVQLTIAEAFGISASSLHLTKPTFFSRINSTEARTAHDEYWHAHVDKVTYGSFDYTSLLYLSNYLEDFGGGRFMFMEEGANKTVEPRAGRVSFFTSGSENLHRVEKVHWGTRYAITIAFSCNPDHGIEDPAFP
Chain of UniProt Q14061 (Q14061 whole entry): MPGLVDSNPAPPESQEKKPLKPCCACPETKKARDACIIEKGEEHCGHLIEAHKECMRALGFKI
Chain of UniProt Q86VR2 (Q86VR2 whole entry): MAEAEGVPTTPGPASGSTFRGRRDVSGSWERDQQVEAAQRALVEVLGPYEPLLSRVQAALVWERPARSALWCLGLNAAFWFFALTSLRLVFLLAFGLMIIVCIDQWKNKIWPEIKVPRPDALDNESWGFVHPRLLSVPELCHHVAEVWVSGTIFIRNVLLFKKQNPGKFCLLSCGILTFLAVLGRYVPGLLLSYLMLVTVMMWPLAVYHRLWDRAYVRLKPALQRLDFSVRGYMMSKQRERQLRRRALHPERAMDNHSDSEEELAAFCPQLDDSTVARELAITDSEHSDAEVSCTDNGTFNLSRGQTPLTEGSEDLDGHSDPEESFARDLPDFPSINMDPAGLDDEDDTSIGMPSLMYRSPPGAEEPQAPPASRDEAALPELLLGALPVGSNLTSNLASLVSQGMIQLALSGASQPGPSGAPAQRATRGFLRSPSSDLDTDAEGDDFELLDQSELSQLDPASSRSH
Chain of UniProt Q7L590 (Q7L590 whole entry, one chain of several): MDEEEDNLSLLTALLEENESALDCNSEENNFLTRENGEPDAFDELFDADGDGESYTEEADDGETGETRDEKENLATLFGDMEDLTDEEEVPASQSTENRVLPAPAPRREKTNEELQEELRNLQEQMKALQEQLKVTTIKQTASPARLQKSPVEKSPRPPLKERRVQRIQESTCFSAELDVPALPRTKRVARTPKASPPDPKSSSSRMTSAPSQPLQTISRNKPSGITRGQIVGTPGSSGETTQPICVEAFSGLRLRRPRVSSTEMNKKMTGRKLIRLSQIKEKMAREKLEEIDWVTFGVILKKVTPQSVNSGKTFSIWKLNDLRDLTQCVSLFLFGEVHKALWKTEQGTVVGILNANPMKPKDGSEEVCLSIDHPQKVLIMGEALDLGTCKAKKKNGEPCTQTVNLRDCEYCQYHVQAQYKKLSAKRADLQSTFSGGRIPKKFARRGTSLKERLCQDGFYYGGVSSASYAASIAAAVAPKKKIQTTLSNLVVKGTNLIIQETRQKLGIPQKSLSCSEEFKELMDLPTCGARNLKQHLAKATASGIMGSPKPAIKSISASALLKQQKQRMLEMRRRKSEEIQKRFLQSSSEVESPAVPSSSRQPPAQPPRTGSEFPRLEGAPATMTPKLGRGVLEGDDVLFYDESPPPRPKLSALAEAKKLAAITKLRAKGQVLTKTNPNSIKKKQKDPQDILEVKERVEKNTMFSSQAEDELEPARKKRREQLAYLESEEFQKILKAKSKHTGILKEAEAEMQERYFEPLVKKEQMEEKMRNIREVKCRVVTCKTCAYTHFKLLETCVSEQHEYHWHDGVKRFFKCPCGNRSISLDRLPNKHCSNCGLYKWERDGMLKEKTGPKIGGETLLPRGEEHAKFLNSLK
Chain of UniProt Q13523 (Q13523 whole entry, looked up): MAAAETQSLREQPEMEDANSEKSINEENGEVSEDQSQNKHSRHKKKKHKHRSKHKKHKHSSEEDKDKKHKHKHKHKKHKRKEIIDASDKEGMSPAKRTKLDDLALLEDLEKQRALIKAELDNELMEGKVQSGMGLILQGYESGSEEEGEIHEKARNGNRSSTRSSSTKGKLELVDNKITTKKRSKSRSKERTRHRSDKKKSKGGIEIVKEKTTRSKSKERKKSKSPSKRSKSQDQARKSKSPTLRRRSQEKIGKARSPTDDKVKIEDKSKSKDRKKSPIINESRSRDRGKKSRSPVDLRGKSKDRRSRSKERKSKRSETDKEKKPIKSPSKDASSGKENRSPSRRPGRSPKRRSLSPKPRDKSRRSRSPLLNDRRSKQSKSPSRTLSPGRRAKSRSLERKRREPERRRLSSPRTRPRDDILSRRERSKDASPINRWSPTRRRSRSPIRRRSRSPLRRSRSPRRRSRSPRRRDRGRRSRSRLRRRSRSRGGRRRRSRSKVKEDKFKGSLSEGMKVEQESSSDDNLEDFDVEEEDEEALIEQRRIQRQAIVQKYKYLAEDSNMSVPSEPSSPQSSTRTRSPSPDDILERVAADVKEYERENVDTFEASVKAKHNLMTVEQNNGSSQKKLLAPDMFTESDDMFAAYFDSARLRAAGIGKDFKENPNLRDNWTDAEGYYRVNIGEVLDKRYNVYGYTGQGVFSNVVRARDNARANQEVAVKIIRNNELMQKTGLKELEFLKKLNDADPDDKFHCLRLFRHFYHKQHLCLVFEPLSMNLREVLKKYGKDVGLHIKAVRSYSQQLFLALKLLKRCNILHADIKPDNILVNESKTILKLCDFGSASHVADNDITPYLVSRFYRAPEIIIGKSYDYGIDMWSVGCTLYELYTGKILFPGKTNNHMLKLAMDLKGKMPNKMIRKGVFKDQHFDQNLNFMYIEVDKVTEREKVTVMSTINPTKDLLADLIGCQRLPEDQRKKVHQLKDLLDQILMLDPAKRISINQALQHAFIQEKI
Chain of UniProt Q13769 (Q13769 whole entry): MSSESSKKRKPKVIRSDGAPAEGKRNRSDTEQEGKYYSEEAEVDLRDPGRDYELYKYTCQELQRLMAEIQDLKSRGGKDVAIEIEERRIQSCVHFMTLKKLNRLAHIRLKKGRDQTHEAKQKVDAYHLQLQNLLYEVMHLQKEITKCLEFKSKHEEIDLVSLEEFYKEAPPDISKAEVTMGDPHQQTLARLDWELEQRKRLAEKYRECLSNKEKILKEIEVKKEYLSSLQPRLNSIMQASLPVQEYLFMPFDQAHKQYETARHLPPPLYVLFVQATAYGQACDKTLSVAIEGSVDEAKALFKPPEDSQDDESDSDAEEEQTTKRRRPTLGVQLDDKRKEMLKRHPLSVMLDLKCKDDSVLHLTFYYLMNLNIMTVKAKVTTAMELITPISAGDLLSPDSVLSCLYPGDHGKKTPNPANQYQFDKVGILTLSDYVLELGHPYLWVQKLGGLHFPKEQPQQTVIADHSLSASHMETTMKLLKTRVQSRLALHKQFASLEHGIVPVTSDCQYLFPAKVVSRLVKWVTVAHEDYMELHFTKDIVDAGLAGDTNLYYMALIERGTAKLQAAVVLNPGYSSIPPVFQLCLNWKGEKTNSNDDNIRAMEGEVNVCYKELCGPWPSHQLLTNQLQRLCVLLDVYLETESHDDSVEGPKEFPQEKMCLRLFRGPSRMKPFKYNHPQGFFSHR
Chain of UniProt Q13438 (Q13438 whole entry): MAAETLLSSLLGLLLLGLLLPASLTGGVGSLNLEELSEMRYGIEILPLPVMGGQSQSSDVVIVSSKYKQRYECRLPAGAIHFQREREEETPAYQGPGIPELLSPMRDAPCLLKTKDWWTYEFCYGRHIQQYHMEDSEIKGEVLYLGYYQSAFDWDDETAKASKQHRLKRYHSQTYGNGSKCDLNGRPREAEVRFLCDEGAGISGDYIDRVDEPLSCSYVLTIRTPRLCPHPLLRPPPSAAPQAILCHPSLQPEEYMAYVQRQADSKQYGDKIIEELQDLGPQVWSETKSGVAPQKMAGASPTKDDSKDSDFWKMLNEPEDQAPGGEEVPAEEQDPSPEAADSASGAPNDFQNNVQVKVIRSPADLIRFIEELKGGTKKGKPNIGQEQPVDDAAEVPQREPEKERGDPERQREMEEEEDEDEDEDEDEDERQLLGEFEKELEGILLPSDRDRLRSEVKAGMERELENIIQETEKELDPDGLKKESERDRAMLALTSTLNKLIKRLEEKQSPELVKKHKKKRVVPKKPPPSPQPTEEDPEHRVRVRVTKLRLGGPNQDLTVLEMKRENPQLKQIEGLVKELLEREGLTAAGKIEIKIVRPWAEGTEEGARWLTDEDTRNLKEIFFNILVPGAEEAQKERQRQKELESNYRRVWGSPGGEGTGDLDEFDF
Chain of UniProt Q8N183 (Q8N183 whole entry): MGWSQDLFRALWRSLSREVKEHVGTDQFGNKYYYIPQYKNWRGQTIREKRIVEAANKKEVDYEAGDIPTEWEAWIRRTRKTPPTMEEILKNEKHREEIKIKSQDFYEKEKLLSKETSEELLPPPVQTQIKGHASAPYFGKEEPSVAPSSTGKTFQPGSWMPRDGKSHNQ
Chain of UniProt Q8TCD5 (Q8TCD5 whole entry, one chain of several): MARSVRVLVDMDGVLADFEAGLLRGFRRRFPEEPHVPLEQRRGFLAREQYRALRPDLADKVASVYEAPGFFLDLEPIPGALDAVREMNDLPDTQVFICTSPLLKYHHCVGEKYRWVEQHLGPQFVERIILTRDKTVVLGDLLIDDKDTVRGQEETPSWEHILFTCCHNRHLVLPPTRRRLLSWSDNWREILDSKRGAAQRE

Target	NP40-soluble protein abundance (concentration: 1mM)	NP40-soluble protein abundance (concentration: 2mM)	NP40-soluble protein abundance (concentration: 4mM)	NP40-soluble protein abundance (concentration: 6mM)	NP40-soluble protein abundance (concentration: 8mM)	NP40-soluble protein abundance (concentration: 10mM)
COX17 (UniProt Q14061)	0.938 ± 0.1	0.895 ± 0.074	0.92 ± 0.1	0.963 ± 0.033	0.859 ± 0.056	0.847 ± 0.023
UniProt Q6PK18|Q6PK18-2	1.06 ± 0.02	1.06 ± 0.061	0.955 ± 0.045	1.03 ± 0.074	1.09 ± 0.15	1.04 ± 0.024
THOC5 (UniProt Q13769)	1.53 ± 0.054	1.68 ± 0.11	2.01 ± 0.17	2.23 ± 0.28	2.52 ± 0.27	2.52 ± 0.29
UniProt Q86VR2	0.91 ± 0.084	0.941 ± 0.088	0.925 ± 0.11	0.869 ± 0.037	0.906 ± 0.064	0.943 ± 0.052
ZCCHC7 (UniProt Q8N3Z6)	1.02 ± 0.19	1.2 ± 0.026	1.34 ± 0.021	1.48 ± 0.018	1.51 ± 0.15	1.79 ± 0.044
NDUFAF2 (UniProt Q8N183)	0.927 ± 0.11	0.916 ± 0.046	0.934 ± 0.093	0.906 ± 0.046	0.959 ± 0.062	0.848 ± 0.12
UniProt Q8TCD5|J3KRC4	1 ± 0.021	1.02 ± 0.04	1.01 ± 0.057	0.942 ± 0.15	1.01 ± 0.11	0.954 ± 0.091
PRPF4B (UniProt Q13523)	1.29 ± 0.015	1.329 ± 0.011	1.46 ± 0.018	1.6 ± 0.061	1.68 ± 0.041	1.8 ± 0.022
Q5QPA5|Q9NVS2|Q9NVS2-2 (UniProt Q9NVS2)	1.07 ± 0.12	0.926 ± 0.14	0.879 ± 0.17	0.946 ± 0.39	0.887 ± 0.24	0.818 ± 0.2
UniProt Q8IWZ8	1.03 ± 0.036	1.05 ± 0.037	1.08 ± 0.034	1.11 ± 0.068	1.11 ± 0.051	1.09 ± 0.037
UniProt Q13409|Q13409-2|Q13409-3|Q13409-7|Q13409-5	0.957 ± 0.063	0.957 ± 0.037	0.953 ± 0.059	0.994 ± 0.18	0.975 ± 0.089	0.973 ± 0.074
UniProt Q13438|Q13438-7	0.953 ± 0.036	0.953 ± 0.049	0.94 ± 0.056	0.99 ± 0.069	0.939 ± 0.031	0.952 ± 0.045
UniProt Q2KHT3|Q2KHT3-2	1.04 ± 0.045	0.967 ± 0.1	0.963 ± 0.11	0.999 ± 0.093	1.04 ± 0.15	1.02 ± 0.17
UniProt Q7L590|Q7L590-2|Q5T670	1.01 ± 0.11	1.07 ± 0.059	1.13 ± 0.044	1.01 ± 0.057	1.11 ± 0.12	1.14 ± 0.12
AUH (UniProt Q13825)	0.96 ± 0.062	0.979 ± 0.049	0.967 ± 0.035	0.93 ± 0.082	0.96 ± 0.055	0.973 ± 0.036
